Drawing on PubChem BioAssay (Tox21), this text covers Potency for 40 compounds.

The structures appear in SMILES notation. Results filed as inconclusive are left out. Entries that show only a call come without a potency. Activity calls are given as the source filed them. Calls follow the shape of the dose curve; as a rule, active = well fitted activation curve with a large enough effect in the repeat runs; inconclusive = weak or mixed curves; inactive = no such curve, though single readings can be large or run the other way.
Potency is read from the fitted curve at half-maximal effect.

In this assay the target is Nuclear receptor subfamily 1 group I member 2 (Homo sapiens) (UniProt O75469). The assay can be described thus: CYP3A4 induction through human pregnane X receptor (PXR) by small molecules, qHTS assay (AID 1346984). Also: nearly all actives have a fitted effect of over 40% in size. To be noted: DPX-2 HepG2 PXR, CYP3A4-luciferin luminescence, 24 h; series mostly up to 46.1 µM. An excerpt:
National Center for Advancing Translational Sciences [NCATS]
NIH Chemical Genomics Center [NCGC]
U.S. Environmental Protection Agency [EPA]
National Institutes of Environmental Health Sciences [NIEHS]
National Toxicology Program [NTP]
The Pregnane X receptor (PXR), a ligand activated nuclear receptor plays a critical role in the regulation of genes involved in drug metabolism and transporters. Activation of PXR is responsible for unwanted adverse drug reactions. PXR binds xenobiotics and when compounds interact with PXR enhances the expression of CYP3A genes. Identifying the compounds with the potential for PXR activation and CYP3A4 induction can be of importance in improving the efficacy of drugs with less toxicity and avoiding drug-drug interactions.
DPX-2 (Puracyp, Inc.) cell lines, used for screening against human PXR activation has HepG2 cells co-transfected with a PXR response element and a luciferase construct containing CYP3A4 promoter. Increase in luciferase activity can be used to identify the compounds that cause the induction of CYP3A4.
DPX-2 cells were dispensed at 2,000 cells per well in 5uL of assay medium into white, solid-bottom 1536-well plates using a Multidrop Combi dispenser (Thermo Scientific). The assay plates were incubated at 37C for 5hr before transferring 23nL of test compounds dissolved in DMSO and positive control via Pintool station (Wako). The assay plates were incubated at 37C for 24hr. After 24hr compound treatment, 1uL of 3uM (final concentration) P450 substrate (P450-Glo CYP3A4 screening system with Luciferin-IPA, Promega) was added by a Flying Reagent Dispenser (FRD, Aurora Discovery). The assay plates were incubated for 3hr at 37C. Then 5ul One-Glo assay reagent (Promega) was added to each plate by an FRD and following 30 min incubation at room temperature, luciferase activity was quantified on a ViewLux plate reader (Perkin Elmer).
Turning to `ClC(Cl)(Cl)Cl`, the Potency entry was “inactive”. With `NC(=O)CS(=O)C(c1ccccc1)c1ccccc1` (stereo not given) the entry was “inactive”; with `CC[C@@H](CO)NC(=O)[C@@H]1C=C2c3cccc4c3c(cn4C)C[C@H]2N(C)C1`, “inactive”; with `Cc1ccc(-c2nc3ccc(C)cn3c2CC(=O)N(C)C)cc1`, “inactive”.

Take `Cc1ccc(S(=O)(=O)N[C@@H](CCCCN)C(=O)CCl)cc1`: the Potency entry is “inactive”. For `CCC1(c2ccccc2)CCC(=O)NC1=O` (stereo not given), the Potency entry was “inactive”. `Cc1ccc2c(c1)C1CN(C)CCC1N2` (stereo not given): the Potency entry was “inactive”.

With `CCCC(C)(COC(N)=O)COC(N)=O`, the Potency entry was “inactive”.

As to `CCCCCCC(=O)CCCCCC/C=C/C[C@@H](O)[C@H](O)[C@@](N)(CO)C(=O)O`, the Potency entry is “inactive”. With `CC1=C2[C@H]3OC(=O)[C@@H](C)[C@@H]3CC[C@@]2(C)C=CC1=O` the figure was 11.2 µM (active); with `CC(=O)OCC1=C(C(=O)O)N2C(=O)[C@@H](N)[C@H]2SC1`, “inactive”; with `S=C=S`, “inactive”. With `ClC1=C(Cl)C2(Cl)C(CBr)CC1(Cl)C2(Cl)Cl` (stereo not given) the entry was “inactive”; with `CC(C)(N)Cc1ccc(Cl)cc1`, “inactive”. In the case of `CCN(CC)CCOC(=O)C(O)(c1ccccc1)c1ccccc1`, the Potency result was “inactive”. As to `C[C@]12C=CC(=O)C=C1CC[C@@H]1[C@@H]2CC[C@@]2(C)[C@H]1CC[C@]2(C)O`, the Potency entry is “inactive”. For `O=C1C2CC=CCC2C(=O)N1SC(Cl)(Cl)Cl` (stereo not given), the Potency entry was “inactive”.

Regarding `Cc1ccc(Cl)c(O)c1`, the Potency result was “inactive”. On to `CCC(C(N)=O)N1CCCC1=O` (stereo not given), for which the Potency result was “inactive”. The result for `CN(C)C(=O)Oc1cc(OC(=O)N(C)C)cc(C(O)CNC(C)(C)C)c1` (stereo not given) reads “inactive”; that for `CC1NCCOC1c1ccccc1` (stereo not given), “inactive”; that for `CCOC(=O)CC(SP(=S)(OC)OC)C(=O)OCC` (stereo not given), “inactive”.

With `CCC1(c2ccccc2)C(=O)N(COC)C(=O)N(COC)C1=O`, the Potency is 10 µM (active). With `C=C1C[C@@H]2[C@H](CC[C@]3(C)C(=O)CC[C@@H]23)[C@@]2(C)C=CC(=O)C=C12` the entry was “inactive”. Turning to `CC(C)[N+](C)(CCC(C(N)=O)(c1ccccc1)c1ccccc1)C(C)C`, the Potency entry is “inactive”. Consider `C=C1CC[C@@]2(O)[C@H]3Cc4ccc(O)c5c4[C@@]2(CCN3CC2CC2)[C@H]1O5`, for which the Potency entry is “inactive”. `NC(=O)OCCCc1ccccc1`: the Potency result was “inactive”. `CCCN1CCC[C@@H]2Cc3nc(N)ncc3C[C@H]21`: the Potency result was “inactive”. `CNC(=O)NC(O)C(Cl)(Cl)Cl` (stereo not given): the Potency entry is “inactive”. As to `Cn1c(CCCC(=O)O)nc2cc(N(CCCl)CCCl)ccc21`, the Potency entry is “inactive”. For `O=C(NC(O)C(Cl)(Cl)Cl)NC(O)C(Cl)(Cl)Cl` (stereo not given), the Potency result was “inactive”.

Regarding `N#CN`, the Potency entry is “inactive”. Take `CN1C(=O)COc2c(C(=O)NC3CN4CCC3CC4)cc(Cl)cc21` (stereo not given): the Potency result was “inactive”. Turning to `N[C@@H]1C[C@H]1c1ccccc1`, the Potency result was “inactive”. Take `ClCC1CO1` (stereo not given): the Potency entry was “inactive”. Take `CCC1(c2cccc(O)c2)CCCCN(C)C1` (stereo not given): the Potency entry was “inactive”. With `COc1cccc([C@@]2(O)CCCC[C@@H]2CN(C)C)c1` the entry was “inactive”; with `C[C@@H](N)[C@@H](O)c1ccccc1`, “inactive”. Turning to `C=C(C)[C@H]1CN[C@H](C(=O)O)[C@H]1CC(=O)O`, the Potency result is “inactive”. Consider `CC(C)(O)C(Cl)(Cl)Cl`, for which the Potency result is “inactive”.
